According to PubChem BioAssay AID1159580 (chemical genetic matrix, 2015):
Among all 5,500 compounds or so, about 2,000 (36%) were called active. Inconclusive results (about 18%) are left out. Cut-off read from the data, not from the text of the source: active = normalized growth mostly below about 0.91 (no sharp cut-off); inconclusive = no clear call, values can overlap the other calls; inactive = mostly above about 0.92. The list shows a part of the results.

Test: chemical genetic growth profiling, strain panel (AID 1159580);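 note: tested at 20 µM; growth read once vehicle control cultures reached saturation at 30 °C; 1 = growth at the plate median or of vehicle wells; lower values mean less growth of the strain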
Details: growth OD

Measured: normalized growth

CCn1cc(C(=O)O)c(=O)c2cc(F)c(N3CCNCC3)cc21
inactive: S. cerevisiae deletion strains, locus YJR043C, strain POL32, active compounds read low 0.99 | S. cerevisiae deletion strains, locus YJR066W, strain TOR1, active compounds read low 0.954 | S. cerevisiae deletion strains, locus YKL009W, strain mrt4, active compounds read low 0.994 | S. cerevisiae deletion strains, locus YKL068W, active compounds read low 1.01 | S. cerevisiae deletion strains, locus YKL085W, strain MDH1 (second series), active compounds read low 1 | S. cerevisiae deletion strains, locus YKL085W, strain MDH1, active compounds read low 1 | S. cerevisiae deletion strains, locus YKL160W, strain elf1, active compounds read low 1.02 | S. cerevisiae deletion strains, locus YKL190W, strain CNB1, active compounds read low 1.01 | S. cerevisiae deletion strains, locus YKR001C, strain vps1, active compounds read low 0.985 | S. cerevisiae deletion strains, locus YKR026C, strain gcn3, active compounds read low 0.978 | S. cerevisiae deletion strains, locus YKR091W, strain srl3, active compounds read low 0.992 | S. cerevisiae deletion strains, locus YLL001W, strain dnm1, active compounds read low 0.998 | S. cerevisiae deletion strains, locus YLL026W, active compounds read low 0.992 | S. cerevisiae deletion strains, locus YLL041C, strain sdh2, active compounds read low 0.981 | S. cerevisiae deletion strains, locus YLR027C, strain aat2, active compounds read low 0.988 | S. cerevisiae deletion strains, locus YLR039C, strain RIC1, active compounds read low 0.92 | S. cerevisiae deletion strains, locus YLR058C, strain SHM2, active compounds read low 1.01 | S. cerevisiae deletion strains, locus YLR102C, strain apc9, active compounds read low 1 | S. cerevisiae deletion strains, locus YLR113W, strain HOG1, active compounds read low 1.02 | S. cerevisiae deletion strains, locus YLR221C, strain rsa3, active compounds read low 1.01 | S. cerevisiae deletion strains, locus YLR258W, strain gsy2, active compounds read low 0.988 | S. cerevisiae deletion strains, locus YLR262C, strain YPT6 (second series), active compounds read low 0.97 | S. cerevisiae deletion strains, locus YLR262C, strain YPT6, active compounds read low 0.92 | S. cerevisiae deletion strains, locus YLR268W, strain sec22, active compounds read low 0.96 | S. cerevisiae deletion strains, locus YLR320W, strain mms22, active compounds read low 0.998 | S. cerevisiae deletion strains, locus YLR330W, strain CHS5, active compounds read low 1 | S. cerevisiae deletion strains, locus YLR342W, strain FKS1 (second series), active compounds read low 0.927 | S. cerevisiae deletion strains, locus YLR342W, strain FKS1, active compounds read low 0.991 | S. cerevisiae deletion strains, locus YLR357W, strain rsc2, active compounds read low 0.95 | S. cerevisiae deletion strains, locus YLR370C, strain arc18, active compounds read low 0.982 | S. cerevisiae deletion strains, locus YLR371W, strain rom2, active compounds read low 1.01 | S. cerevisiae deletion strains, locus YLR384C, strain iki3, active compounds read low 0.983 | S. cerevisiae deletion strains, locus YLR418C, strain cdc73, active compounds read low 0.924 | S. cerevisiae deletion strains, locus YML016C, strain PPZ1, active compounds read low 1 | S. cerevisiae deletion strains, locus YML032C, strain rad52, active compounds read low 0.987 | S. cerevisiae deletion strains, locus YML120C, strain ndi1, active compounds read low 0.976 | S. cerevisiae deletion strains, locus YML124C, strain tub3, active compounds read low 1 | S. cerevisiae deletion strains, locus YMR058W, strain fet3, active compounds read low 0.986 | S. cerevisiae deletion strains, locus YMR078C, strain ctf18, active compounds read low 1.01 | S. cerevisiae deletion strains, locus YMR125W, strain sto1, active compounds read low 0.965 | S. cerevisiae deletion strains, locus YMR129W, active compounds read low 0.969 | S. cerevisiae deletion strains, locus YMR205C, strain PFK2, active compounds read low 1.01 | S. cerevisiae deletion strains, locus YMR223W, strain ubp8, active compounds read low 0.989 | S. cerevisiae deletion strains, locus YMR231W, strain pep5, active compounds read low 0.987 | S. cerevisiae deletion strains, locus YMR263W, strain SAP30, active compounds read low 0.998 | S. cerevisiae deletion strains, locus YMR307W, strain GAS1, active compounds read low 0.899 | S. cerevisiae deletion strains, locus YNL067W, strain RPL9B, active compounds read low 1.01 | S. cerevisiae deletion strains, locus YNL071W, strain lat1, active compounds read low 0.962 | S. cerevisiae deletion strains, locus YNL128W, strain TEP1, active compounds read low 1.03 | S. cerevisiae deletion strains, locus YNL183C, strain NPR1, active compounds read low 0.962 | S. cerevisiae deletion strains, locus YNL209W, strain ssb2, active compounds read low 0.986 | S. cerevisiae deletion strains, locus YNL233W, strain BNI4, active compounds read low 0.998 | S. cerevisiae deletion strains, locus YNL248C, strain rpa49, active compounds read low 0.992 | S. cerevisiae deletion strains, locus YNL250W, strain rad50, active compounds read low 0.985 | S. cerevisiae deletion strains, locus YNL271C, strain bni1, active compounds read low 0.986 | S. cerevisiae deletion strains, locus YNL298W, strain CLA4, active compounds read low 0.99 | S. cerevisiae deletion strains, locus YNL307C, strain MCK1, active compounds read low 0.997 | S. cerevisiae deletion strains, locus YNL322C, strain KRE1 (second series), active compounds read low 0.981 | S. cerevisiae deletion strains, locus YNR049C, strain mso1, active compounds read low 0.985 | S. cerevisiae deletion strains, locus YNR052C, strain pop2, active compounds read low 0.998 | S. cerevisiae deletion strains, locus YOL006C, strain TOP1, active compounds read low 0.965 | S. cerevisiae deletion strains, locus YOL012C, strain htz1 0.792 | S. cerevisiae deletion strains, locus YOL147C, strain pex11, active compounds read low 0.999 | S. cerevisiae deletion strains, locus YOR001W, strain rrp6, active compounds read low 0.94 | S. cerevisiae deletion strains, locus YOR061W, strain CKA2, active compounds read low 1 | S. cerevisiae deletion strains, locus YOR069W, strain VPS5, active compounds read low 1.01 | S. cerevisiae deletion strains, locus YOR070C, strain gyp1, active compounds read low 0.979 | S. cerevisiae deletion strains, locus YOR080W, strain dia2, active compounds read low 0.974 | S. cerevisiae deletion strains, locus YOR083W, strain WHI5, active compounds read low 1.04 | S. cerevisiae deletion strains, locus YOR106W, strain vam3, active compounds read low 1 | S. cerevisiae deletion strains, locus YOR136W, strain idh2, active compounds read low 1.01 | S. cerevisiae deletion strains, locus YOR144C, strain elg1, active compounds read low 0.998 | S. cerevisiae deletion strains, locus YOR184W, strain ser1, active compounds read low 1.01 | S. cerevisiae deletion strains, locus YOR231W, strain MKK1, active compounds read low 0.988 | S. cerevisiae deletion strains, locus YOR265W, strain rbl2, active compounds read low 0.983 | S. cerevisiae deletion strains, locus YOR270C, strain vph1, active compounds read low 0.956 | S. cerevisiae deletion strains, locus YOR290C, strain snf2, active compounds read low 0.974 | S. cerevisiae deletion strains, locus YOR316C, strain cot1, active compounds read low 1.01 | S. cerevisiae deletion strains, locus YPL051W, strain arl3, active compounds read low 0.994 | S. cerevisiae deletion strains, locus YPL055C, strain LGE1, active compounds read low 0.991 | S. cerevisiae deletion strains, locus YPL078C, strain atp4, active compounds read low 0.979 | S. cerevisiae deletion strains, locus YPL106C, strain sse1, active compounds read low 0.972 | S. cerevisiae deletion strains, locus YPL240C, strain hsp82, active compounds read low 0.983 | S. cerevisiae deletion strains, locus YPL256C, strain CLN2, active compounds read low 0.944 | S. cerevisiae deletion strains, locus YPR119W, strain clb2, active compounds read low 1 | S. cerevisiae deletion strains, locus YPR141C, strain kar3, active compounds read low 1 | S. cerevisiae deletion strains, locus YPR163C, strain tif3, active compounds read low 1 | S. cerevisiae deletion strains, locus YPR167C, strain met16, active compounds read low 1.01 | S. cerevisiae deletion strains, strain wtn01, active compounds read low 0.998 | S. cerevisiae strains, strain wild type, active compounds read low 1.01
